Laboratory results reported in PubChem BioAssay (NCI).
This is part of a sample that, as a whole, favours compounds with a hit. Of some 83,000 tested, about 20% had one in any assay.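 Method: cells in 96-well plates; compound added at one concentration; 48 h incubation; percent growth measured; values under 10 scored active.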 A number with no mark means an inactive call. Active and inactive are the calls of the source.

test system: A498 renal; test: NCI-60 one-dose screen, 48 h (100 = growth as untreated, 0 = no growth, -100 = all killed); settings: 10 µM unless noted

Compound | growth
CCCCCCCCCCCCSC1=C(Cl)C(=O)C(OC)=C(OC)C1=O | 77.4%
CN(C(=S)S(=O)(=O)C12CC3CC(CC(C3)C1)C2)c1ccccc1 | 98.6%
N#Cc1ccc2nc[nH]c2c1 | 98.7%
CCCCCC#CC(=O)O | 105%
CC(=O)C1C(=O)C(=O)N(c2ccc(Cl)c(Cl)c2)C1=O (centres undefined) | 118%
CC(C)OCC(CCl)OC(=O)Nc1ccccc1 (centres undefined) | 103%
Cc1cc(Nc2ccc3c(c2)OCO3)c2cc3c(cc2n1)OCO3 | -1.69% (active)
NC(=O)N1CCOCC1 | 92.7%
C=COC(=O)CCOCC(CC)CCCC (centres undefined) | 91.9%
N#C/C(=C\c1ccc(C#N)cc1)C(=O)c1ccccc1 | 118%
Cc1cccc(C)c1NC(=S)/N=C\c1c(O)[nH]c(=O)[nH]c1=O | 103%
COc1ccc(C(=O)C(=O)c2ccccc2)cc1 | 97.5%
O=C1CSc2ccccc2N1 | 97.2%
CC(c1ccccc1)N(C)C (centres undefined) | 139%
CCOC(=O)/C(O)=C(\C=N\C(=S)Nc1ccc(Cl)c(Cl)c1)C(=O)OCC | 101%
CCC(=O)C1C(=O)c2ccccc2C1=O | 114%
CCCCCCCCCc1ccc(OC(C)=O)cc1 | 70.1%
CCOP(=O)(OCC)/C(=C\N1C(=O)CC(=O)NC1=S)C(=O)OC | 87.7%
C=CCOc1ccc(Cl)cc1Cl | 107%
NNC(=O)N/N=C1\C(=O)N(c2nccs2)C(=O)C(=O)C1c1nc2ccccc2s1 (centres undefined) | 98.3%
C=CCN1CCCC1=O | 91%
COc1cc(C(=O)O)c(O)c(C(C)(C)C)c1 | 96.3%
CC(=O)OCC1OC(n2cnc3c(=S)nc(N)[nH]c32)C(OC(C)=O)C1OC(C)=O (centres undefined) | 105%
CCC(=O)Oc1ccc2ccccc2c1 | 82.7%
Cc1ccc(NCN2C(=O)c3ccccc3C2=O)c(C)n1 | 88.7%
O=C(O)c1c[nH]c2ccccc2c1=O | 127%

test system: CCRF-CEM leukemia; test: as above; settings: 10 µM unless noted

Compound | growth
CCOS(=O)(=O)c1ccc([N+](=O)[O-])cc1 | 99.2%
CN(C(=S)S(=O)(=O)C12CC3CC(CC(C3)C1)C2)c1ccccc1 | 15.9%
N#Cc1ccc2nc[nH]c2c1 | 115%
CCCCCC#CC(=O)O | 102%
COc1ccc(C(=O)/C(=N/Nc2ccccc2)c2ccc(OC)cc2)cc1 | 94.1%
Cc1cc(Nc2ccc3c(c2)OCO3)c2cc3c(cc2n1)OCO3 | -7.98% (active)
CC(=O)Nc1ccc(O)c(C)c1 | 95.4%
COc1cccc2c1Cc1ccccc1-2 | 104%
N#C/C(=C\c1ccc(C#N)cc1)C(=O)c1ccccc1 | 92.9%
Cc1cccc(C)c1NC(=S)/N=C\c1c(O)[nH]c(=O)[nH]c1=O | 98.9%
O=C1CSc2ccccc2N1 | 96.6%
Cc1c(Cl)cccc1NC(=S)NC(=O)c1ccccc1 | 95.3%
CCOC(=O)/C(O)=C(\C=N\C(=S)Nc1ccc(Cl)c(Cl)c1)C(=O)OCC | 97.7%
CCC(=O)C1C(=O)c2ccccc2C1=O | 107%
Nc1ncnc(Nc2ccc(C(F)(F)F)cc2)n1 | 116%
Cc1cc(Cl)cc(Cc2cc(Cl)cc(C)c2O)c1O | 5.51% (active)
CCOC(=O)C(=O)CC(=O)c1ccccc1 | 114%
CC(C)c1ncc([N+](=O)[O-])n1C | 102%

test system: MOLT-4 leukemia; test: as above; settings: 10 µM unless noted

Compound | growth
CN(C)Cc1ccccn1 | 107%
CCNCC(C)(C)O | 99.2%
CCOS(=O)(=O)c1ccc([N+](=O)[O-])cc1 | 98.5%
CCCCCCCCCCCCSC1=C(Cl)C(=O)C(OC)=C(OC)C1=O | -4.73% (active)
N#Cc1ccc2nc[nH]c2c1 | 109%
CCCCCC#CC(=O)O | 101%
CC(=O)C1C(=O)C(=O)N(c2ccc(Cl)c(Cl)c2)C1=O (centres undefined) | 91.5%
CC(C)OCC(CCl)OC(=O)Nc1ccccc1 (centres undefined) | 99.9%
COc1ccc(C(=O)/C(=N/Nc2ccccc2)c2ccc(OC)cc2)cc1 | 85%
Cc1cc(Nc2ccc3c(c2)OCO3)c2cc3c(cc2n1)OCO3 | 35.8%
NC(=O)N1CCOCC1 | 93.7%
CC(=O)Nc1ccc(O)c(C)c1 | 85.2%
COc1cccc2c1Cc1ccccc1-2 | 113%
C=COC(=O)CCOCC(CC)CCCC (centres undefined) | 93.9%
COc1ccc(C(=O)C(=O)c2ccccc2)cc1 | 101%
O=C1CSc2ccccc2N1 | 114%
Cc1c(Cl)cccc1NC(=S)NC(=O)c1ccccc1 | 83.9%
CC(c1ccccc1)N(C)C (centres undefined) | 84.3%
CCOC(=O)/C(O)=C(\C=N\C(=S)Nc1ccc(Cl)c(Cl)c1)C(=O)OCC | 76.5%
Nc1ncnc(Nc2ccc(C(F)(F)F)cc2)n1 | 96.6%
CCOP(=O)(OCC)/C(=C\N1C(=O)CC(=O)NC1=S)C(=O)OC | 100%
C=CCOc1ccc(Cl)cc1Cl | 52%
Cc1cc(Cl)cc(Cc2cc(Cl)cc(C)c2O)c1O | -15.1% (active)
C=CCN1CCCC1=O | 93.8%
COc1cc(C(=O)O)c(O)c(C(C)(C)C)c1 | 98.1%
CCC(=O)Oc1ccc2ccccc2c1 | 99%
CCOC(=O)C(=O)CC(=O)c1ccccc1 | 104%
Cc1ccc(NCN2C(=O)c3ccccc3C2=O)c(C)n1 | 104%
CC(C)c1ncc([N+](=O)[O-])n1C | 104%
O=C(O)c1c[nH]c2ccccc2c1=O | 90%
